Experimental data: PubChem BioAssay (NCATS)
Results filed as inconclusive are left out. Where a call stands in place of a potency, no number is given. The source made the active and inactive calls. Calls come from the whole dose curve; as a rule, active = well fitted inhibition curve with a large enough effect; inconclusive = small, poorly fitted or top-dose-only effect; inactive = flat fitted curve, though single readings scatter. *1 amine or outer side, *2 acyl side, *3 side chain or, on linkers, in order; H or OH if unused. Where a SMILES comes first, the peptide text is derived from it. [ ]: non-standard residue; d: D form. ξ: configuration not given here. X4 = CC(C)=CCc1cc(C(O)C(N[*:1])C(=O)[*:2])ccc1O; ξLac(3-iPr) = CC(C)CC(O)C(=O)O; NMeV = CN[CH](C(=O)O)C(C)C; βAla = NCCC(=O)O

Each compound was assayed against Calcium and integrin-binding protein 1 (Homo sapiens) (UniProt Q99828) (assay: Primary qHTS for Identification of Calcium Integrin Binding Protein 1 (CIB1) Competitor (AID 1508620;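 note: GST tagged CIB1 binding a fluorescein labelled alphaIIb integrin peptide tracer; top concentration of the series differs between compounds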)). Settings: CIB1-GST / FITC-alphaIIb peptide fluorescence polarization; series mostly up to 114 µM.
Sequence of Calcium and integrin-binding protein 1 (Homo sapiens) (Q99828 whole entry, looked up): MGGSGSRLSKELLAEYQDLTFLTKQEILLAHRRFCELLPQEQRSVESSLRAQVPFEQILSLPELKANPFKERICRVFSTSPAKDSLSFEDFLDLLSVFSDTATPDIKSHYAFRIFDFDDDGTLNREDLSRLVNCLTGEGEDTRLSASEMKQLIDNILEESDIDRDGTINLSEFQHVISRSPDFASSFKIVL
Text: Assay Provider: Ulhas P. Naik, PhD Sidney Kimmel Medical College Thomas Jefferson University, Philadelphia, PA Primary function of platelets is to maintain hemostasis. At the site of vascular injury, platelets adhere to adhesive proteins such as collagen and von Willebrand factor. Adherent platelets are activated and generate soluble platelet agonists such as thrombin, ADP and thromboxane A2. Following exposure of circulating platelets to these agonists, results in platelet shape change, granule secretion and activation of platelet integrin alphaIIb-beta3. Ligand binding to activated integrin alphaIIb-beta3 triggers outside-in signaling, leading to platelet aggregation, stabilization of platelet plug, and clot retraction. Upon atherosclerotic plaque rupture also causes platelet plug formation, which underlies a number of cardiovascular diseases such as myocardial infraction and stroke. A number of anti-platelet drugs such as aspirin, clopidogrel, prasugrel, vorapaxar, and eptifibatide are currently available to prevent the thrombotic complications. However, these anti-platelet agents have several limitations including inherent variability in individual responses, developing resistance, and serious bleeding side effects. For these reasons they are not suitable for long-term protection. Based on the experiences with current anti-platelet drugs, it appears that the most useful therapeutic approach is to intersect the secondary responses such as integrin outside-in signaling or recruitment of platelets by TxA2 and secreted ADP. Compounds, which can largely preserve the primary hemostatic function of platelets but inhibit secondary response will be most desired therapeutic agents for treatment of cardiovascular disease. CIB1 is a calcium integrin binding protein, which specifically interact with the alphaIIb subunit of integrin alphaIIb-beta3. Binding of CIB1 to alphaIIb regulates the outside-in signaling in platelets, which is needed for thrombus stabilization and thrombus growth. […] Therefore, we propose that discovery of a small molecule that can prevent the association of CIB1 and alphaIIb-beta3 will be a potential anti-platelet agent that can block the thrombus formation without undue effect on hemostasis. Reference: [1] Naik MU, Nigam A, Manrai P, et al. CIB1 deficiency results in impaired thrombosis: the potential role of CIB1 in outside-in signaling through integrin alpha IIb beta 3. J Thromb Haemost.
PROTOCOL TABLES SEQUENCE No. (1, 2, 3, etc.); […] (e.g., Cells, Incubation, Reagent, etc.); VALUE and DESCRIPTION. 1; Reagent; 3 uL; Protein or buffer (4/3x) 2; Compound; 46 nL; Control inhibitor / compound library 3; Time; 15 min; Room temperature incubation 4; Reagent; 1 uL; Fluorescent labeled peptide (4x) 5; Time; 1000 rpm; Centrifuge 6; Time; 15 min; Room temperature incubation 7; Detection; Ex 480/ Em 540; ViewLux Fluorescence Read NOTES (numbers refer to sequence above) 1; Protein Mixture: C1B1-GST (final concentrations of 1 uM). […] 3; Room temperature incubation. 4; Fluorescent Labeled Peptide: FITC-aIIb (final concentration of 100 nM). Sequence of alphaIIb peptide: Acetyl-[…]-FITC (purity is 95.83%). 5; Centrifuge 1000 rpm (164 g) for 15 seconds. 6; Room temperature incubation. 7; ViewLux Fluorescent Polization Read: excitation = 480(20) / emission = 540(25) S and P; FITC Dichroic mirror.

Row | Structure (SMILES) | Potency | activity change, negative = inhibition
1 | COC(=O)c1ccc(OC(CO)C(O)c2ccc(O)c(OC)c2)c(OC)c1 (stereo not given) | inactive | –
2 | C=C1CC23CC1CCC2C12OC(=O)C(C)(CCC1O)C2C3C(=O)O (stereo not given) | inactive | –
3 | CC(C)CNCc1ccc(-c2ccccc2S(=O)(=O)N2CCCC2)cc1 | inactive | –
4 | C=C(C(=O)O)C1CCC2(C)CCCC(C)(O)C2C1 (stereo not given) | inactive | –
5 | CC(NC(=O)C(O)C(C)C)C(=O)NC1C(=O)N(C)CCc2ccccc21 (stereo not given) | inactive | –
6 | COc1ncc(Nc2ncc([C@@H](C)N3CCN(S(C)(=O)=O)CC3)cc2-c2nc(C)nc(N)n2)cc1F | inactive | –
7 | Cc1ccc(-c2ccc3ncc4c(c3n2)n(C2CCN(C(=O)[C@H](C)O)CC2)c(=O)n4C)cn1 | inactive | –
8 | CNS(=O)(=O)CC1CCC(N(C)c2ncnc3[nH]ccc23)CC1 (stereo not given) | inactive | –
9 | COc1cc2ncnc(Nc3ccc(O)cc3)c2cc1OC | inactive | –
10 | COc1cc(Br)c(Nc2nc(-c3c(C)nc4ncccn34)cs2)c(Br)c1 | inactive | –
11 | CC(O)c1cc(C(=O)N[C@@H](C)Cn2ccc(-c3ccc(C#N)c(Cl)c3)n2)n[nH]1 (stereo not given in full) | inactive | –
12 | CC(=O)OC/C=C(\C)C(CC1C(C)=C(OC(C)=O)C(=O)C2C(C)(C)C(O)CCC12C)OC(C)=O (stereo not given) | inactive | –
13 | C[C@@H]1O[C@@H](O[C@H]2[C@H](O)[C@@H](O[C@@H]3O[C@H](CO)[C@@H](O)[C@H](O[C@@H]4O[C@H](CO)[C@@H](O)[C@H](O)[C@H]4O)[C@H]3O)[C@H](O[C@H]3CC[C@@]4(C)C(=CC[C@@H]5C4CC[C@@]4(C)C5C[C@@H]5OC6(CC[C@@](C)(CO[C@@H]7O[C@H](CO)[C@@H](O)[C@H](O)[C@H]7O)O6)[C@@H](C)[C@@H]54)C3)O[C@@H]2CO)[C@H](O)[C@H](O)[C@H]1O (stereo not given in full) | – | -1.49% [at 12.4 µM] (inactive)
14 | COc1c2c(cc3c1-c1c(cc4c(c1OC)OCO4)CC(C)C(C)C3)OCO2 (stereo not given) | inactive | –
15 | CC(=O)N[C@H]1[C@H](O[C@H]2CC[C@@]3(C)C(CC[C@]4(C)C3CC=C3C5CC(C)(C)CC[C@]5(C(=O)O)[C@H](O)C[C@]34C)C2(C)C)O[C@H](CO[C@@H]2OC[C@H](O)[C@H](O)[C@H]2O[C@@H]2OC[C@@H](O)[C@H](O)[C@H]2O)[C@@H](O)[C@@H]1O (stereo not given in full) | inactive | –
16 | CCCNc1ccc2ncc(-c3ccc4[nH]ncc4c3)n2n1 | inactive | –
17 | O=C1NC2CCc3nc4ccccc4c(=O)n3C2=Nc2ccccc21 (stereo not given) | inactive | –
18 | CC(C)CC1OC(=O)C2CCCN2C(=O)CCNC(=O)C(Cc2ccccc2)NC(=O)C(C(C)C)N(C)C(=O)C(C(C)C)N(C)C1=O (stereo not given) (cyclo([ξLac(3-iPr)][NMeV][NMeV]F[βAla]P); configuration not given here) | inactive | –
19 | C[C@@H]1[C@H]2[C@H](O[C@@H]3O[C@H](CO)[C@@H](O)[C@H](O)[C@H]3O)OC=C(C(=O)O)[C@H]2C[C@@H]1O | inactive | –
20 | CC1OC(OC2C(CO)OC(OCC3OC(OC(=O)C45CCC(C)(C)CC4C4=CCC6C7(C)CCC(OC8OC(CO)C(O)C(OC9OC(CO)C(O)C(O)C9O)C8O)C(C)(C)C7CCC6(C)C4(C)CC5)C(O)C(O)C3O)C(O)C2O)C(O)C(O)C1OC1OC(CO)C(O)C(O)C1O (stereo not given) | – | -4.16% [at 12.4 µM] (inactive)

Row | Structure (SMILES) | Potency | activity change, negative = inhibition
21 | CC1CC[C@]2(C(=O)O)CC[C@]3(C(=O)O)C(=CCC4[C@@]5(C)CC[C@H](OC6OC(C)C(O)C(OC7OC(CO)C(O)C(O)C7O)C6O)C(C)(C)C5CC[C@]43C)C2C1C (stereo not given in full) | inactive | –
22 | C[C@@H]1O[C@@H](O[C@H]2[C@H](O[C@H]3[C@H](O[C@H]4CC[C@@]5(C)C(CC[C@]6(C)C5CC=C5[C@@H]7CC(C)(C)CC[C@]7(C(=O)O[C@@H]7O[C@H](CO)[C@@H](O[C@@H]8O[C@@H](C)[C@H](O)[C@@H](O)[C@H]8O)[C@H](O)[C@H]7O)CC[C@]56C)C4(C)C)OC[C@H](O)[C@@H]3O)O[C@H](CO)[C@@H](O)[C@@H]2O)[C@H](O)[C@H](O)[C@H]1O (stereo not given in full) | – | -0.624% [at 12.4 µM] (inactive)
23 | CC1OC(O[C@H]2CC[C@@]3(C)C(CC[C@]4(C)C3CC=C3C5CC(C)(C)CC[C@]5(C(=O)OC5OC(CO)C(OC6OC(COC7OCC(O)C(O)C7O)C(O)C(O)C6O)C(O)C5O)CC[C@]34C)C2(C)C)C(O)C(O)C1OC1OCC(OC2OCC(O)C(O)C2O)C(O)C1O (stereo not given in full) | – | -11.1% [at 12.4 µM] (inactive)
24 | C=C[C@@]12COC(=O)C(=C)C1[C@@H](O)[C@H](C(=C)C(=O)OC)[C@@H](OC(=O)C(=C)CO)C2 (stereo not given in full) | inactive | –
25 | C=C(C)C(=O)OC1C(OC(C)=O)/C(C=O)=C\CC/C(CO)=C/C2OC(=O)C(=C)C21 (stereo not given) | inactive | –
26 | O=C1CCC=CC1(O)C(=O)OCc1ccccc1O[C@@H]1O[C@H](CO)[C@@H](O)[C@H](O)[C@H]1O (stereo not given in full) | inactive | –
27 | C[C@H](NC(c1cccc(C[P+](=O)O)c1)[C@H](C)O)c1ccc(Cl)c(Cl)c1 (stereo not given in full) | inactive | –
28 | CN(C)c1nc(NC2CCC(NCCc3ccc(Br)cc3OC(F)(F)F)CC2)nc2ccccc12 (stereo not given) | inactive | –
29 | O=c1[nH]ccc2cc(OC3CCNCC3)ccc12 | inactive | –
30 | CC1(C(=O)O)CCCC2(C)C3=CCC4CC3(CCC12)CC4CO (stereo not given) | inactive | –
31 | C=C(C(=O)O)C1CCC2(C)CCC(O)C(C)(O)C2C1 (stereo not given) | inactive | –
32 | O=S(=O)(c1ccccc1)c1cnc2c(N3CCNCC3)cccc2c1 | inactive | –
33 | CC(C)=CCc1cc(C(O)C2NC(=O)CNC(=O)C(Cc3c[nH]c4ccccc34)NC(=O)C3CCCN3C(=O)CNC(=O)C(C(C)C)NC(=O)CNC2=O)ccc1O (stereo not given) (cyclo(G[X4]GVGPW); configuration not given here) | inactive | –
34 | CCCCc1nc2cc(/C=C/C(=O)NO)ccc2n1CCN(CC)CC | inactive | –
35 | CCOCc1nc2c(N)nc3ccccc3c2n1CC(C)(C)O | inactive | –
36 | C/C(=C\CCC(C)CCO)C(=O)OC1(C)CCC2C(C(=O)O)=COC(OC3OC(CO)C(O)C(O)C3O)C21 (stereo not given) | inactive | –
37 | Cc1c(C(=O)Nc2ccc(N3CC(C)OC(C)C3)nc2)cccc1-c1ccc(OC(F)(F)F)cc1 (stereo not given) | inactive | –
38 | CC1=CC(=O)CC(C)(C)C1/C=C/C(C)O[C@@H]1O[C@H](CO)[C@@H](O)[C@H](O)[C@H]1O[C@@H]1OC[C@](O)(CO)[C@H]1O (stereo not given in full) | inactive | –
39 | C/C(=C\CCC1(C)C2CCC(C2)C1(C)O)C(=O)O (stereo not given) | inactive | –
40 | COc1ccc(-n2[nH]c(=O)c3[nH]c4cc(Cl)ccc4c(=O)c3c2=O)c(C)c1 | inactive | –
